Assay results taken from the supplement of paper PMC7858590.
“And” between values parts separate entries of the source, which are not always exact repeats. Equal values may be shown once. ± gives the standard deviation of the averaged measurements. In all, about 3,800 compounds were measured (“cell shape (eccentricity) Z-score vs DMSO control”: median about 1.1, lowest 2% from about -4.7 on). The full list was thinned out, with the lowest values kept by preference.

test system: human monocyte-derived macrophages (M0); assay: cell shape (eccentricity) Z-score vs DMSO control; higher = more elongated, M2-like morphology; conditions: 20 µM; 24 h; macrophage state: M0 (M-CSF)

SMILES | cell shape (Z-score)
C=C1CC[C@@H]2[C@](C)(CO)[C@H](O)CC[C@@]2(C)[C@@H]1CC(O)C1=CCOC1=O (stereo partly specified) | -2.2 ± 3.4
O=C(O)c1cccnc1Nc1cccc(C(F)(F)F)c1 | 2.97
Cc1ccccc1NC(=N)Nc1ccccc1C | 2.28
O=C(Nc1ccc(C(=O)O)c(O)c1)c1ccccc1 | 1.5
COC1CC(O[C@H]2CC[C@]3(C)C4CC[C@@]5(C)C(=O)[C@]4(CC[C@@H]3C2)CC[C@@H]5C2=CC(=O)OC2)OC(C)C1OC1OC(COC2OC(CO)C(O)C(O)C2O)C(O)C(O)C1O (stereo partly specified) | 0.241
COc1cc2c(c(OC)c1)C(=O)OC(C)C2 (stereo unspecified) | -2.38
CC(=O)O[C@H]1C(=O)[C@@]2(C)C([C@H](OC(=O)c3ccccc3)[C@]3(O)C[C@H](OC(=O)[C@H](O)[C@@H](NC(=O)c4ccccc4)c4ccccc4)C(C)=C1C3(C)C)[C@]1(OC(C)=O)CO[C@@H]1C[C@@H]2O (stereo partly specified) | -4.41 and -4.29 and -4.69
O=C(CCCc1ccc(-c2ccccc2F)cc1)Nc1ccc(O)cc1 | -4.74
c1ccc2nc(C3=NCCN3)cnc2c1 | 1.3
O=C(O)Cc1nn(Cc2nc3cc(C(F)(F)F)ccc3s2)c(=O)c2ccccc12 | 1.57
CO[C@@]12[C@H](COC(N)=O)C3=C(C(=O)C(C)=C(N)C3=O)N1C[C@@H]1N[C@@H]12 | -1.43 ± 4
CN(C)CCCSC(=N)N | 0.27
Oc1ccc(-c2nc(-c3ccc(F)cc3)c(-c3ccncc3)[nH]2)cc1 | -5.27
O=C(/C=C/c1ccccc1)CC(=O)/C=C/c1ccccc1 | -8.63
O=Cc1ccccc1O[C@@H]1O[C@H](CO)[C@H](O)[C@@H](O)[C@H]1O | -0.838
O=c1c(O)c(-c2ccccc2)oc2ccccc12 | 1.62
c1ccc2nc(C3=NCCN3)ccc2c1 | 0.187
C=C1C(=O)O[C@@H]2[C@H]3C(CO)=CC(=O)C3=C(C)C[C@H](OC(=O)Cc3ccc(O)cc3)[C@@H]12 | -6.23
Nc1ccc(-c2nc3ccc(-c4nc5ccc(N)cc5[nH]4)cc3[nH]2)cc1 | -0.879
COC(CCc1ccc(O)c(O)c1)CC(=O)CCc1ccc(O)c(O)c1 (stereo unspecified) | 1.18
Cc1cc(NS(=O)(=O)c2ccc(N)cc2)no1 | -8.11
COc1cc2c(cc1-c1coc3c4c(ccc3c1=O)OC(C)(C)C=C4)OCO2 | -5.49
COc1ccc(S(=O)(=O)N(C(C)=O)c2ccccc2/C=C/c2cc[n+]([O-])cc2)cc1 | -4.1
COC1=C(N)C(=O)c2nc(-c3nc(C(=O)O)c(C)c(-c4ccc(OC)c(OC)c4O)c3N)ccc2C1=O | 0.0737
CC(=O)O[C@H]1C[C@@H](OC(C)=O)C(C)(C)C2C[C@@H](OC(C)=O)[C@]3(C)C(CC[C@@]4(C)[C@H](c5ccoc5)OC(=O)[C@H]5O[C@]543)[C@]21C (stereo partly specified) | -2.55
CC(C)(C)c1ccc(S(=O)(=O)NCc2ccc(C(=O)Nc3cccnc3)cc2)cc1 | 1.14

SMILES | cell shape (Z-score)
O=C(Cc1ccc(O)cc1)OC1[C@@H](O)[C@@H](O)C(OC(=O)Cc2ccc(O)cc2)[C@H](O)[C@@H]1O (stereo partly specified) | 2.31
COC(=O)C1=C(C)NC(C)=C(C(=O)OCCCN2CCC(c3ccccc3)(c3ccccc3)CC2)[C@H]1c1cccc([N+](=O)[O-])c1 | 1.82
CCOC(=O)N[C@@H]1CC[C@@H]2[C@@H](C1)C[C@H]1C(=O)O[C@H](C)[C@H]1[C@H]2/C=C/c1ccc(-c2cccc(F)c2)cn1 | 5.12
C=CC(=O)Nc1cccc(Sc2nc(Nc3ccc(N4CCN(C)CC4)cc3)ncc2Cl)c1 | 0.842
CNCCC(Oc1ccccc1OC)c1ccccc1 (stereo unspecified) | 1.09
COc1ccc(NC(=O)c2ccc(-c3ccc(-c4noc(C)n4)cc3C)cc2)cc1N1CCN(C)CC1 | -0.626
CCC1(c2ncc[nH]2)Cc2ccccc2O1 (stereo unspecified) | 1.92
Cc1[nH]c2ccccc2c1CCNCc1ccc(/C=C/C(=O)NO)cc1 | 4.88 and 5.32
C=C1[C@H]2CC[C@@]3(C)[C@H](c4ccoc4)OC(=O)C[C@]13O[C@H]1C[C@H](O)C(C)(C)[C@H](CC(=O)OC)[C@]12C | -1.66
CC#CCOC(=O)c1c(C)nc2sc3c(c2c1N)CCC(O)C3 (stereo unspecified) | -0.105
Nc1ccc(S(=O)(=O)NC(=O)c2ccccc2)cc1 | 0.441
CC1(C)CCC(C)(C)c2cc([C@@H](O)C(=O)Nc3ccc(C(=O)O)cc3F)ccc21 | 5.37
COc1ccc(C2Oc3cc(OC)ccc3CC2O)cc1 (stereo unspecified) | 1.66 ± 1.2
Cc1cc2cc3c(C)cc(=O)oc3c(C)c2o1 | -4.76
CCCCCCCCCCCCCCCCCCc1ccc(C(=O)C=CC(=O)O)cc1 | 0.47
CC(C)N1C[C@@H](C)[C@H](CN(C)Cc2ccc(Oc3ccccc3)cc2)Oc2c(NC(=O)c3ccncc3)cccc2C1=O | 2.27
O=C(O)c1ccccc1Nc1ccccc1 | 2.81
Cc1oc(=O)oc1CN1CCN(c2cc3c(cc2F)c(=O)c(C(=O)O)c2n3C(C)S2)CC1 (stereo unspecified) | -5.14
CCN(CC)CCNC(=O)c1c(C)[nH]c(/C=C2\C(=O)Nc3ccc(F)cc32)c1C | 10.3 and 12.2
C#CC1(OCC(O)CN2CCN(c3cccc(C(F)(F)F)c3)CC2)CCCCC1 (stereo unspecified) | -7.88
O=C(Nc1nc2ccc(NC(=O)C34C[C@H]5C[C@@H](C3)C[C@@H](C4)C5)cc2s1)c1ccccc1 | -4.79
COc1ccnc(CS(=O)c2nc3cc(OC(F)F)ccc3[nH]2)c1OC (stereo unspecified) | -1.46
CC(C)c1ccc(Cn2ccc3c4c(N)nc(NC5CC5)nc4ccc32)cc1 | -4.69
CC(C)CC1NC(=O)C2CCCN2C1=O (stereo unspecified) | 2.84
O=C(O)CN1C(=O)c2cccc3cccc(c23)C1=O | -6.86
